We go through 59 compounds from PubChem BioAssay AID588814 (The Scripps Research Institute Molecular Screening Center, 2011).

Among all 360,000 compounds or so, about 1,200 (0.33%) were called active. The entries come from a sample that favours actives as a whole. Unmarked numbers belong to inactive results.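 How the source made its calls: active means activation above the run's mean compound activation plus 3 SD (cut at about 16% in these data); inactive means the rest.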

For the assay, the target named is Muscarinic acetylcholine receptor M1 (Homo sapiens) (UniProt P11229). Briefly: CHRM1 activation via calcium signal – Fluo-8 calcium fluorescence, CHO-K1 cells, HTS, primary screen (AID 588814).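 Further: peak over basal fluorescence ratio within a 140 s kinetic read after compound addition.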 To be noted: CHO-K1 hM1, Fluo-8 calcium fluorescence, agonist mode; at 3 µM; hits give high values; 0% DMSO, 100% acetylcholine EC100.
Chain of Muscarinic acetylcholine receptor M1 (Homo sapiens) (P11229 whole entry, looked up): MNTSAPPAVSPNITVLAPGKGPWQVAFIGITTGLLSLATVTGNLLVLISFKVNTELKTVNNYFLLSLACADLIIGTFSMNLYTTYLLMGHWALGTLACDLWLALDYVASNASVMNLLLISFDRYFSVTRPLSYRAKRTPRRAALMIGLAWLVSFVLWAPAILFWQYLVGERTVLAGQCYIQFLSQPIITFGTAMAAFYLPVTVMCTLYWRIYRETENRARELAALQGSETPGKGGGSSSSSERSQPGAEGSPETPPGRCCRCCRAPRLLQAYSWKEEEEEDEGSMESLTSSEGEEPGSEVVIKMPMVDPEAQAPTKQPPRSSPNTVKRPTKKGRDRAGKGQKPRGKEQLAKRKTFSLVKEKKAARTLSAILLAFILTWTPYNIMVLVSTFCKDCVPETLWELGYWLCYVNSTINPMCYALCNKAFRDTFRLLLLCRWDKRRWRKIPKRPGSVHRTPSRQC
In the case of `O=C(CCN1CCN(c2ccccc2)CC1)NNC(=S)Nc1ccccc1`, the activation was -3%.
For the compound `NS(=O)(=O)c1ccc(NC(=O)COC(=O)CCc2c[nH]c3ccccc23)cc1`, the activation is -0.53%.
Then `CC1CCC2(CC1)NC(=O)N(CC(=O)c1ccc3c(c1)OCO3)C2=O` (centres undefined), with -2.81%; and `COc1cccc(NC(=O)N(C)C[C@@H]2Oc3ncc(Br)cc3C(=O)N([C@@H](C)CO)C[C@H]2C)c1`, with -2.37%; and `O=C(/C=C(O)/C=C/c1ccc(O)cc1)/C=C/c1ccc(O)cc1`, with 30% (active).
Take `CSc1nc2nc(-c3cccc(C(F)(F)F)c3)ccn2n1`: the activation is -3%.
`O=C(c1cnccn1)N1CCN(S(=O)(=O)c2cccc(Cl)c2)CC1`: the activation is -0.88%.
Consider `CN1c2ccc(C=O)c3c(C=O)ccc(c23)N(C)C1(C)C`, for which the activation is -7.9%.
For the compound `O=C1C(=O)N(c2ccccc2)c2ccccc21`, the activation was 13.1%.
As to `N#C/C(=C/c1ccc(N2CCCCC2)o1)C(=O)NCCc1c[nH]c2ccccc12`, the activation is 28.4% (active).
Turning to `Cc1sc(NC(=O)C2=COCCO2)c(C#N)c1C`, the activation was -6.11%.
`Cc1c[n+]([O-])ccc1[N+](=O)[O-]`: the activation is -2.04%.
In the case of `COc1ccc(Nc2nc(N)nc(CSC(=S)N3CCC(C)CC3)n2)cc1`, the activation was -4.28%.
Take `COc1ccc(C2/C(=C(/O)c3ccc4c(c3)CC(C)O4)C(=O)C(=O)N2Cc2ccncc2)cc1` (centres undefined): the activation is -3.47%.
With `CCOc1ccc(C(=O)NC(C(=O)NCc2ccccn2)C(C)C)cc1` (centres undefined), the activation was -5.01%.
In the case of `CC(C[N+](C)(C)C)OC(N)=O` (centres undefined), the activation was 87.5% (active).
For the compound `O=c1o[nH]c(-c2ccccc2)c1N=Nc1c(F)cccc1Cl`, the activation is -2.19%.
`O=C1COc2ccc(C(=O)CSc3ccc(Br)cc3)cc2N1`: the activation was 0.13%.
`COc1ccc(CCNc2ncnc3nc[nH]c23)cc1OC`: the activation is 3.98%.
As to `COc1ccc(C(=O)NC(=S)NNC(=O)CCc2ccccc2)cc1`, the activation was 34.7% (active).
`O=C1CCN(CCc2ccccc2)CCN1CCOc1ccccc1`: the activation was -5.27%.
In the case of `O=C(c1ccccc1)c1cccn1CC(=O)N1CCN(c2ccc(F)cc2)CC1`, the activation is 0.36%.
Then `O=C(CN(Cc1ccccc1)C(=O)CCC(=O)Nc1ccccn1)NCCc1ccccc1`, with -5.06%.
Regarding `Cc1cc(N/C=C\C(=O)c2ccc(Cl)c(Cl)c2)no1`, the activation is -3.12%.
Then `NS(=O)(=O)c1ccc(NC(=O)COC(=O)c2ccco2)cc1`, with -0.06%; and `O=C(CCNS(=O)(=O)c1ccc(Br)s1)NCc1ccccc1Cl`, with -1.35%; and `O=c1c2ccccc2c(-c2ccccc2)nn1-c1ccccn1`, with -1.79%.
For the compound `CC(C)c1ccc(NC(=O)Cn2ncc3ccccc32)cc1`, the activation is -2.42%.
Then `CN(C)c1ccc(/C=C2\NC(=S)N(Cc3ccccc3)C2=O)cc1`, with 47.3% (active); and `Cc1ccc2oc(=O)ccc2c1`, with -4.21%; and `O=C(COc1ccc(Cl)cc1)NC(=S)Nc1ccccc1N1CCOCC1`, with 0.8%.
Then `CCCCC(=O)NNC(=S)NC(=O)C(c1ccccc1)c1ccccc1`, with 88.8% (active); and `CCN1CCN(c2cc3nc(C)n(Cc4ccccc4)c(=O)c3cc2NC(=O)c2ccccc2F)CC1`, with -9.45%; and `O=C(NCCc1c[nH]c2ccccc12)C1CCN(Cc2ccc(Br)cc2)CC1`, with -4.6%.
For the compound `COc1ccccc1S(=O)(=O)c1c(C)cc(C)[nH]c1=O`, the activation is -1.5%.
Take `COC(=O)c1ccc(CNC(=O)C2CCC(=O)N(Cc3cccc(F)c3)C2)cc1` (centres undefined): the activation was -0.82%.
Then `COCCNc1ncnc2c1nc1n2CCCC1`, with -3.29%.
Consider `Cc1ccc(O)c(NC(=S)NC(=O)COc2ccc(Br)cc2)c1`, for which the activation was 33.4% (active).
Then `CCN(CC)C(=O)C1=C(C)N(Cc2ccc(OC)cc2)C(=O)C(CC(=O)NCc2ccco2)C1` (centres undefined), with -7.01%; and `O=S1(=O)C[C@@H](N2CCN(CCO)CC2)[C@H](COCc2ccccc2)N1`, with 17.3% (active).
For the compound `CCN(CC)c1ccc(S(=O)(=O)N2CCOCC2)cc1NC(=O)CSc1cccc[n+]1[O-]`, the activation is -5.92%.
With `CCOC1=C2[C@@H](CN(S(=O)(=O)c3ccc(C)cc3)[C@H]2c2ccccc2F)[C@H]2C(=O)N(Cc3ccccc3)C(=O)[C@H]2C1`, the activation is -5.09%.
Regarding `CCCc1ccc(OCC(=O)NNC(=S)NC(=O)c2ccco2)cc1`, the activation is 4.47%.
Regarding `O=c1[nH]c2ccccc2n1C1CCN(CCOc2ccccc2)CC1`, the activation is 75.4% (active).
Then `COC(=O)c1cc(C(=O)NC(C)C2CC3CCC2C3)cc([N+](=O)[O-])c1` (centres undefined), with -7.37%; and `Cc1cc(SCC(=O)NCCN2C(=O)CSC2=O)nc2ccccc12`, with -9.92%; and `CCCCNC(=O)CCn1c(=O)c2ccccc2n(Cc2cc(C)ccc2C)c1=O`, with -4.41%.
As to `Cc1ccccc1NC(=O)c1cc(S(=O)(=O)N2CCOCC2)cs1`, the activation was -2.94%.
For `Cc1ccc(S(=O)(=O)NCc2nc3ccccc3c(=O)n2N)cc1`, the activation is -0.65%.
Then `Cc1ccc(S(=O)(=O)N(Cc2ccc(Cl)cc2)c2ccccc2C(=O)NCc2cccnc2)cc1`, with -7.63%; and `CCCN(C(=O)c1nc2nccc(C)n2n1)c1c(N)n(Cc2ccccc2)c(=O)[nH]c1=O`, with -3.03%.
As to `CCOc1ccc(NS(=O)(=O)c2ccc(C(=O)NCC(c3ccccc3OC)N3CCCC3)cc2)cc1` (centres undefined), the activation was 22.7% (active).
Then `CCN(CC)c1ccc(C2C3CCCCC3(O)CCN2CC(=O)Nc2ccccc2)cc1` (centres undefined), with -4.34%.
As for `CC1=NCCN1S(=O)(=O)c1ccc(Br)c(C)c1`, the activation was -3.91%.
Then `CCOC(=O)N1CCN(C(=O)c2nn(-c3ccc(C)cc3)c(=O)c3c2c2ccccc2n3C)CC1`, with -4.51%; and `COc1cc(/C=C2/SC(=S)N(Cc3ccccc3)C2=O)cc(OC)c1O`, with 24.3% (active).
Then `COc1ccc(/C=C/C(=O)c2c(O)cc(OC)cc2OC)cc1`, with -5.79%; and `CC(C)(C)OC(=O)NC(Cc1ccccc1)C(=O)NC(CSC1CCCCO1)C(=O)NN` (centres undefined), with -3.12%; and `Nc1ncnc2c1ncn2[C@@H]1O[C@H](CNC(=O)[C@H](N)Cc2cccnc2)[C@@H](O)[C@H]1O`, with -1.79%.
